Reference: the supplement of paper PMC10849652
About 7,900 targets were measured; listed, in parts, are those with a hit and a random draw of the rest. About 0.6% of all pairs of compound and target were hits.

Key:
Test in all cases: log2 fold change, soluble protein after heating vs DMSO (PISA); higher = thermal stabilisation; K562 cells, 10 uM, 30 min; active = over 0.2 and 3.5 SD of the protein, either way, in both replicates (recomputed)
bafetinib = compound: Cc1ccc(NC(=O)c2ccc(CN3CC[C@H](N(C)C)C3)c(C(F)(F)F)c2)cc1Nc1nccc(-c2cncnc2)n1 [bafetinib]
Method in brief: (§1)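 K562 cells (2×10^6 cells/mL) were treated with 10 μM compound for 30 min, and aliquots were heated for 3 min over 48°C-58°C. Pooled aliquots were extracted in PBS with 0.5% NP-40 at 4°C, and the supernatant after 21,000xg for 90 min was measured by TMTpro 16plex LC-MS/MS with channel sums equalised. Reported thermal stability, relative to control samples and from duplicates, is a log2 fold change.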

[1] = compound: Cc1cccc(CC(=O)N2CCc3c2ccc(-c2cn(C)c4ncnc(N)c24)c3F)n1
Method in brief: as §1

nilotinib = compound: Cc1cn(-c2cc(NC(=O)c3ccc(C)c(Nc4nccc(-c5cccnc5)n4)c3)cc(C(F)(F)F)c2)cn1 [nilotinib]
Method in brief: as §1

[2] = compound: Cc1nc(Nc2n[nH]c3c2CN(C(=O)N[C@H](CN(C)C)c2ccccc2)C3(C)C)c2sccc2n1
Method in brief: as §1

dasatinib = compound: Cc1nc(Nc2ncc(C(=O)Nc3c(C)cccc3Cl)s2)cc(N2CCN(CCO)CC2)n1 [dasatinib]
Method in brief: as §1

[3] = compound: Cc1ncc(-c2ccnc(Nc3ccc(S(C)(=O)=O)cc3)n2)n1C(C)C
Method in brief: as §1

[4] = compound: Cn1cc(-c2ccc3c(c2)CCN3C(=O)Cc2cccc(C(F)(F)F)c2)c2c(N)ncnc21
Method in brief: as §1

[5] = compound: Cn1cc(-c2ccc3nnc(C(F)(F)c4ccc5ncccc5c4)n3n2)cn1
Method in brief: as §1

tipifarnib = compound: Cn1cncc1[C@@](N)(c1ccc(Cl)cc1)c1ccc2c(c1)c(-c1cccc(Cl)c1)cc(=O)n2C [tipifarnib]
Method in brief: as §1

mubritinib = compound: FC(F)(F)c1ccc(/C=C/c2nc(COc3ccc(CCCCn4ccnn4)cc3)co2)cc1 [mubritinib]
Method in brief: as §1

[6] = compound: NC(=O)Nc1cc(-c2cccc(F)c2)sc1C(=O)N[C@H]1CCCNC1
Method in brief: as §1

[7] = compound: NC(=O)c1cnc(N[C@@H]2CCCC[C@@H]2N)nc1Nc1cccc(-n2nccn2)c1
Method in brief: as §1

[8] = compound: NC1(c2ccc(-c3nc4ccn5c(=O)[nH]nc5c4cc3-c3ccccc3)cc2)CCC1
Method in brief: as §1

[9] = compound: NCC(=O)Nc1ccc(-n2nc(C(F)(F)F)cc2-c2ccc3c(ccc4ccccc43)c2)cc1
Method in brief: as §1

entinostat = compound: Nc1ccccc1NC(=O)c1ccc(CNC(=O)OCc2cccnc2)cc1 [entinostat]
Method in brief: as §1

vorinostat = compound: O=C(CCCCCCC(=O)Nc1ccccc1)NO [vorinostat]
Method in brief: as §1

citarinostat = compound: O=C(CCCCCCNC(=O)c1cnc(N(c2ccccc2)c2ccccc2Cl)nc1)NO [citarinostat]
Method in brief: as §1

silmitasertib = compound: O=C(O)c1ccc2c(c1)nc(Nc1cccc(Cl)c1)c1ccncc12 [silmitasertib]
Method in brief: as §1

[10] = compound: O=C1NC(=O)C(c2cnc3ccccn23)=C1c1cn2c3c(cc(F)cc13)CN(C(=O)N1CCCCC1)CC2
Method in brief: as §1

[11] = compound: c1cc(OCCN2CCCCC2)cc(-c2n[nH]c3ccc(-c4nnc[nH]4)cc23)c1
Method in brief: as §1

Measured: log2 fold change

HNRNPH1 (UniProt P31943)
Sequence of UniProt P31943 (P31943 whole entry, looked up): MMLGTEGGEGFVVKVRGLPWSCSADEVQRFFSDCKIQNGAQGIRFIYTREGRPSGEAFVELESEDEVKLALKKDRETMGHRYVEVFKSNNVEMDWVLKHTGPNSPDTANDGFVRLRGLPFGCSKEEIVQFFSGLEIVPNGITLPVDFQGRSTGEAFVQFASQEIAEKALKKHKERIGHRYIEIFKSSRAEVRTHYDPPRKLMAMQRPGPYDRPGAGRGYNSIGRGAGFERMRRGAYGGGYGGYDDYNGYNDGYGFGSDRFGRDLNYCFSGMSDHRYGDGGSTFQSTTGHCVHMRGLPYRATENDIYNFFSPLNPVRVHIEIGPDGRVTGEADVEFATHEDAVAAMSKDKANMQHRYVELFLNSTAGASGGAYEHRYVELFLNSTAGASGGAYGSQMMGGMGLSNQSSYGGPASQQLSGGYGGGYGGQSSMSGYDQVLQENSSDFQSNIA
inactive: bafetinib 0.004 | [1] 0.037 | nilotinib -0.141 | [2] -0.236 | dasatinib -0.083 | [3] -0.116 | [4] 0.022 | [5] 0.055 | tipifarnib -0.124 | mubritinib -0.044 | [6] 0.052 | [7] -0.023 | [8] -0.075 | [9] -0.059 | entinostat 0.118 | vorinostat 0.168 | citarinostat 0.09 | silmitasertib 0.024 | [10] -0.105 | [11] -0.074

FNTB (UniProt P49356)
Sequence of UniProt P49356 (P49356 whole entry, looked up): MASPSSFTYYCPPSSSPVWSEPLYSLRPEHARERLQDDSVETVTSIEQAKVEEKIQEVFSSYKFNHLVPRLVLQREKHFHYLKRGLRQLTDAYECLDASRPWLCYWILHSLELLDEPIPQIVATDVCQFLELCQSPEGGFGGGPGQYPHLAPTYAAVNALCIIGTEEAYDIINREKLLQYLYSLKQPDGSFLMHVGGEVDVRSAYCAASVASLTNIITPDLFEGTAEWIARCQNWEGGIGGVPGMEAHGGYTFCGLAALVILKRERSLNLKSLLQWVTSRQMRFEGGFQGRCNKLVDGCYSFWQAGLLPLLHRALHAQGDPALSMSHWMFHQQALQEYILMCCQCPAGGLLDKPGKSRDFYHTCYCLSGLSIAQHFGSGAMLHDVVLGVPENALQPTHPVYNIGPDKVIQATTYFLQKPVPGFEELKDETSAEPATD
inactive: bafetinib 0.028 | [1] 0.015 | nilotinib 0.028 | [2] 0.177 | dasatinib 0.22 | [3] -0.056 | [4] 0.196 | [5] 0.251 | mubritinib -0.103 | [6] -0.024 | [7] 0.09 | [8] 0.162 | [9] -0.035 | entinostat -0.079 | vorinostat -0.038 | citarinostat 0.054 | silmitasertib -0.019 | [10] 0.048 | [11] 0.002
active: tipifarnib 0.757

IFRD2 isoform 2 (UniProt Q12894)
Sequence of UniProt Q12894 (Q12894 whole entry, looked up): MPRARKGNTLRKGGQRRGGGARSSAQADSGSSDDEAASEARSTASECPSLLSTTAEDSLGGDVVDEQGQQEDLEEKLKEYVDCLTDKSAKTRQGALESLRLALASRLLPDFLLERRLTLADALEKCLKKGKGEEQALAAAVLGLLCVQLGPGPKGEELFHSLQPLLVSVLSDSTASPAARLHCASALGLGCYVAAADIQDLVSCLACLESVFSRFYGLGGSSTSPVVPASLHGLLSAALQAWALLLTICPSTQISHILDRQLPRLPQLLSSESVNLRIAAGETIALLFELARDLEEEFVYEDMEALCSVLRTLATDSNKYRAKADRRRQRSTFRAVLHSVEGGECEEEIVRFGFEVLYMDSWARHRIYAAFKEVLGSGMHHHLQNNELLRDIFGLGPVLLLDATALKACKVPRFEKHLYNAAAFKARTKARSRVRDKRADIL
inactive: bafetinib -0.083 | [1] -0.019 | nilotinib 0.153 | [2] 0.047 | dasatinib 0.028 | [3] 0.236 | [4] 0.07 | [5] -0.176 | tipifarnib 0.08 | mubritinib 0.073 | [6] -0.044 | [7] -0.279 | [8] 0.003 | [9] 0.11 | entinostat -0.2 | vorinostat -0.244 | citarinostat -0.028 | silmitasertib 0.276 | [10] -0.008 | [11] 0.046

GEMIN6 (UniProt Q8WXD5)
Sequence of UniProt Q8WXD5 (Q8WXD5 whole entry, looked up): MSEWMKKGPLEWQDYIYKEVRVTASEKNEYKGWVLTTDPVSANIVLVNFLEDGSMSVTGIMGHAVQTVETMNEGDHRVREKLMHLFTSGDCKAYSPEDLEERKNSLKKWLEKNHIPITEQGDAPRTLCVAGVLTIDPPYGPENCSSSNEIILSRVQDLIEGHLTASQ
inactive: bafetinib -0.011 | [1] -0.042 | nilotinib 0.004 | [2] 0.015 | dasatinib -0.024 | [3] -0.022 | [4] 0.018 | tipifarnib -0.002 | mubritinib 0.067 | [6] 0.066 | [7] 0.015 | [8] -0.108 | [9] 0.099 | entinostat -0.005 | vorinostat -0.04 | citarinostat -0.12 | silmitasertib 0.015 | [10] -0.139 | [11] -0.106
active: [5] 0.306

IDI1 isoform 2 (UniProt Q13907)
Sequence of UniProt Q13907 (Q13907 whole entry, looked up): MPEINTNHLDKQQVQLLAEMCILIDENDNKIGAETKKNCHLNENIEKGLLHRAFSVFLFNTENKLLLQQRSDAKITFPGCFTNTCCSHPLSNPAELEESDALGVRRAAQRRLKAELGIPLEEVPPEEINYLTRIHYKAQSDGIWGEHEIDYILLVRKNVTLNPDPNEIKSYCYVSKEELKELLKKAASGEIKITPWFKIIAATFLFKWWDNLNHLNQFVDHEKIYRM
inactive: bafetinib -0.019 | [1] -0.038 | nilotinib 0.049 | [2] 0.022 | dasatinib 0.002 | [3] -0.01 | [4] 0.096 | [5] -0.012 | tipifarnib 0.018 | mubritinib 0.054 | [6] -0.062 | [7] 0.01 | [8] -0.038 | [9] 0.024 | entinostat -0.03 | vorinostat 0.008 | citarinostat -0.017 | silmitasertib 0.078 | [10] -0.066 | [11] 0.035

FBXO6 (UniProt Q9NRD1)
Sequence of UniProt Q9NRD1 (Q9NRD1 whole entry, looked up): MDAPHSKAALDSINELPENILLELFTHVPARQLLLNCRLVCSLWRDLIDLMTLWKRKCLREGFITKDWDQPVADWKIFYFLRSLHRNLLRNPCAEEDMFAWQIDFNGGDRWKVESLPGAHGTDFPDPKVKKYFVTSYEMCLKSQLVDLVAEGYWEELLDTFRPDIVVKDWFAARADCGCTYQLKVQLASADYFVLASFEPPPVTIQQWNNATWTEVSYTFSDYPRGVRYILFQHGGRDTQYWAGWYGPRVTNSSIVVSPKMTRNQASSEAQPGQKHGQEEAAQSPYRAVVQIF
inactive: [1] 0.015 | nilotinib -0.118 | [2] -0.004 | dasatinib -0.202 | [3] 0.044 | [4] 0.047 | [5] -0.021 | tipifarnib -0.021 | mubritinib -0.038 | [6] -0.009 | [7] 0.034 | [9] 0.028 | entinostat 0.013 | vorinostat 0.074 | citarinostat 0.075 | silmitasertib 0.012 | [10] -0.017 | [11] 0.026
active: bafetinib 0.442 | [8] 0.366

FUCA2 (UniProt Q9BTY2)
Sequence of UniProt Q9BTY2 (Q9BTY2 whole entry, looked up): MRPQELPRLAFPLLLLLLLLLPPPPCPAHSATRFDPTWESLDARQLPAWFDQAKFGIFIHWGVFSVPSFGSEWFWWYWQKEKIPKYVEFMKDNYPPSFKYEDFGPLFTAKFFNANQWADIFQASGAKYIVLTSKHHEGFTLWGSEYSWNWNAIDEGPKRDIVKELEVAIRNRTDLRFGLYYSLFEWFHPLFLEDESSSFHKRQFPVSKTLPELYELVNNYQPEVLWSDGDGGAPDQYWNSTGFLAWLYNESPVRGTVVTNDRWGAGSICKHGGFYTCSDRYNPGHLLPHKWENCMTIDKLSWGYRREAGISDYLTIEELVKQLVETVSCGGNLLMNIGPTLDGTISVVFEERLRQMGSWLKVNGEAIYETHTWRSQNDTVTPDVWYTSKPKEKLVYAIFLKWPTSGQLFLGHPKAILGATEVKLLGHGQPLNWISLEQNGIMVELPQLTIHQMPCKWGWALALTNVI
inactive: [1] -0.022 | nilotinib 0.032 | [2] 0.001 | dasatinib 0.022 | [3] -0.009 | [4] 0.012 | [5] -0.019 | tipifarnib 0.077 | mubritinib 0.013 | [6] 0.004 | [7] -0.037 | [9] 0.013 | entinostat -0.03 | vorinostat -0.033 | citarinostat 0.042 | silmitasertib 0.032 | [10] 0.032
active: bafetinib -0.809 | [8] -0.499 | [11] -0.551

GEMIN2 (UniProt O14893)
Sequence of UniProt O14893 (O14893 whole entry, looked up): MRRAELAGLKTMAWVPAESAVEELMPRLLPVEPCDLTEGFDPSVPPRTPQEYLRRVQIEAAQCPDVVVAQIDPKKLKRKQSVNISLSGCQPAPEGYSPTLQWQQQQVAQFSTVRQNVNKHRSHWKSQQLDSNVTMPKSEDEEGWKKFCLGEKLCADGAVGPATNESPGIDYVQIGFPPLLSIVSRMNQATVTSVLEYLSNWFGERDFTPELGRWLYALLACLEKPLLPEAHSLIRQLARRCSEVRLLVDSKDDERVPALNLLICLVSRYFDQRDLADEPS
active: [10] 0.375
inactive: bafetinib -0.154 | [1] -0.124 | nilotinib -0.045 | [2] 0 | dasatinib 0.049 | [3] -0.027 | [4] -0.039 | [5] -0.095 | tipifarnib 0.08 | mubritinib -0.048 | [6] -0.05 | [7] -0.015 | [8] 0.017 | [9] -0.116 | entinostat -0.055 | vorinostat 0.102 | citarinostat -0.103 | silmitasertib 0.038 | [11] 0.073

GABARAPL1 isoform 2 (UniProt Q9H0R8)
Sequence of UniProt Q9H0R8 (Q9H0R8 whole entry, looked up): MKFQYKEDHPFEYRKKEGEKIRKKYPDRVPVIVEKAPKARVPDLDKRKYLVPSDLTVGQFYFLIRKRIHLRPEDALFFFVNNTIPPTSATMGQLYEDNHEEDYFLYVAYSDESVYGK
inactive: bafetinib -0.171 | [1] 0.006 | nilotinib -0.05 | [2] -0.028 | dasatinib -0.031 | [3] 0.017 | [4] -0.016 | [5] 0.003 | tipifarnib -0.075 | mubritinib 0.044 | [6] -0.051 | [7] -0.13 | [9] -0.134 | entinostat -0.009 | vorinostat -0.028 | citarinostat 0.038 | silmitasertib -0.083 | [10] -0.049 | [11] 0.021
active: [8] -0.252

ICAM1 (UniProt P05362)
Sequence of UniProt P05362 (P05362 whole entry, looked up): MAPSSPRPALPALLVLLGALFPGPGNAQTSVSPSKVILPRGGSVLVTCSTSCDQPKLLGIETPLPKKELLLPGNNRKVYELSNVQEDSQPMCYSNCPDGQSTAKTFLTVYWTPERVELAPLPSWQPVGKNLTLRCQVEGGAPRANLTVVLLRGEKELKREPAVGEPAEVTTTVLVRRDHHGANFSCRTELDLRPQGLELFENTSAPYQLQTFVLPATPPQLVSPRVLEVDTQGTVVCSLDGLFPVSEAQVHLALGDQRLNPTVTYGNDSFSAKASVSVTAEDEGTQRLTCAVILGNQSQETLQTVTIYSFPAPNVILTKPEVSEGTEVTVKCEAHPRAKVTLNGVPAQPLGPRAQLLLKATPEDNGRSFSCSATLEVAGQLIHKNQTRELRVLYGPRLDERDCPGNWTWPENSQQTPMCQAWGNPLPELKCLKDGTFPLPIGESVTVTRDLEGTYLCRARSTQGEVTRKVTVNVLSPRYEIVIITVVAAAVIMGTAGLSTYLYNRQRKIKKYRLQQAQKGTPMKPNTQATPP
inactive: bafetinib 0.031 | [1] -0.024 | nilotinib 0.055 | [2] 0.051 | dasatinib -0.01 | [3] -0.019 | [4] 0.048 | [5] -0.006 | tipifarnib 0.019 | mubritinib 0.046 | [6] 0.016 | [7] 0.109 | [8] 0.087 | [9] 0.008 | entinostat -0.026 | vorinostat -0.008 | citarinostat 0.024 | silmitasertib -0.028 | [10] -0.07 | [11] -0.06

GNPAT (UniProt O15228)
Sequence of UniProt O15228 (O15228 whole entry, looked up): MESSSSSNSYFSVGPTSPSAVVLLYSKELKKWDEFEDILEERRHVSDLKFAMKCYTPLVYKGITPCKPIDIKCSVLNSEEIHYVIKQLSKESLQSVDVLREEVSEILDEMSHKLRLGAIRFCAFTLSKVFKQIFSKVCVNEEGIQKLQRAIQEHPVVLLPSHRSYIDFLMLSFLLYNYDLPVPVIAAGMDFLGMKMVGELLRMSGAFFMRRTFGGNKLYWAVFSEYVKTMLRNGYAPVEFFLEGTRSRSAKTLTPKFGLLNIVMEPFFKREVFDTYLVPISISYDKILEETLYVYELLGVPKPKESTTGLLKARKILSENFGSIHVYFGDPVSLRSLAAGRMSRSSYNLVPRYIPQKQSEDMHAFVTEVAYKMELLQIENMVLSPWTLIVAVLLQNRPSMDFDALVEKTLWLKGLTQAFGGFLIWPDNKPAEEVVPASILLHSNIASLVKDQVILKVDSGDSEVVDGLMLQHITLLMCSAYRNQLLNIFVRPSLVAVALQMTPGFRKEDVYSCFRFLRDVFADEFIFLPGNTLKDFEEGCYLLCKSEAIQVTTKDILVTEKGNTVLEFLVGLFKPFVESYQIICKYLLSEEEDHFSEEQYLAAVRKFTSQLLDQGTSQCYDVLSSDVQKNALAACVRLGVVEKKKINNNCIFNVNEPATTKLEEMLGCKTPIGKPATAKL
inactive: bafetinib -0.129 | [1] 0.045 | nilotinib -0.011 | [2] -0.008 | dasatinib 0.014 | [3] -0.028 | [4] 0.059 | [5] 0.005 | tipifarnib 0.031 | mubritinib 0.005 | [6] 0.02 | [7] -0.008 | [8] -0.066 | [9] 0 | entinostat 0.021 | vorinostat -0.008 | citarinostat 0.041 | silmitasertib -0.041 | [10] -0.061 | [11] -0.02

HIKESHI (UniProt Q53FT3)
Sequence of UniProt Q53FT3 (Q53FT3 whole entry, looked up): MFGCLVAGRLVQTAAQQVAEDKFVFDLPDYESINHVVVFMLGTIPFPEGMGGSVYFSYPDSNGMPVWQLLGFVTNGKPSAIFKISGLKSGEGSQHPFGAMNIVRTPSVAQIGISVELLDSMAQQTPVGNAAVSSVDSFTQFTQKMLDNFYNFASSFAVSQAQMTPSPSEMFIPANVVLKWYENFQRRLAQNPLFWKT
inactive: bafetinib -0.003 | [1] 0.02 | nilotinib -0.062 | [2] 0.018 | dasatinib 0.079 | [3] 0.009 | [4] 0.043 | [5] 0.065 | tipifarnib -0.043 | mubritinib 0.025 | [6] 0 | [7] -0.045 | [8] -0.046 | [9] -0.053 | entinostat -0.003 | vorinostat -0.05 | citarinostat 0.021 | silmitasertib 0.002 | [10] 0.026 | [11] -0.056

GLUD1 (UniProt P00367)
Sequence of UniProt P00367 (P00367 whole entry, looked up): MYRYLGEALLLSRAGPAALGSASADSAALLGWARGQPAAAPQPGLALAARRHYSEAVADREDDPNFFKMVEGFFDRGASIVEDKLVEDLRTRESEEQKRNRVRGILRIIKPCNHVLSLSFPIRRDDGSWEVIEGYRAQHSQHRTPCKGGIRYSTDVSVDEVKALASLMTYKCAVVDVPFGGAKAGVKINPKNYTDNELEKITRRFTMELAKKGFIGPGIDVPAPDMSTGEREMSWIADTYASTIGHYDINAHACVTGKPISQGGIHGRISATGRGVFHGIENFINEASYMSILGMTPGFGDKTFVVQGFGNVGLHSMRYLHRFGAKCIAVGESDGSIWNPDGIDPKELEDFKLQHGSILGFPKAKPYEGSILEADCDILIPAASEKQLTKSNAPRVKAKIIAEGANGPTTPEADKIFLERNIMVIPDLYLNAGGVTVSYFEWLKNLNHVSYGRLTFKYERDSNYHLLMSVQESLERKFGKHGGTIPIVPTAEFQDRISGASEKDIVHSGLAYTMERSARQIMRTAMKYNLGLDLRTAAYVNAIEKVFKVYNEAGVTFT
active: nilotinib 0.382 | [2] 0.266
inactive: bafetinib 0.25 | [1] 0.012 | dasatinib 0.056 | [3] -0.015 | [4] 0.173 | [5] 0.04 | tipifarnib 0.068 | mubritinib 0.046 | [6] -0.058 | [7] -0.014 | [8] -0.043 | [9] -0.032 | entinostat -0.051 | vorinostat -0.061 | citarinostat -0.023 | silmitasertib -0.095 | [10] 0.082 | [11] 0.052

GCC2 (UniProt Q8IWJ2)
inactive: bafetinib 0.033 | [1] -0.045 | nilotinib -0.14 | [2] -0.071 | dasatinib -0.011 | [3] 0.119 | [4] -0.032 | [5] 0.02 | tipifarnib 0.051 | mubritinib -0.088 | [6] -0.009 | [7] -0.005 | [8] 0.081 | [9] 0.009 | entinostat 0.03 | vorinostat -0.002 | citarinostat -0.066 | silmitasertib 0.212 | [10] 0.225 | [11] 0.009

GABARAPL2 (UniProt P60520)
inactive: bafetinib -0.168 | [1] 0.096 | nilotinib -0.015 | [2] -0.028 | dasatinib -0.014 | [3] -0.004 | [4] 0.046 | [5] 0.279 | tipifarnib -0.003 | mubritinib 0.03 | [6] -0.036 | [7] -0.088 | [8] -0.145 | [9] -0.079 | entinostat -0.011 | vorinostat 0.063 | citarinostat 0.041 | silmitasertib -0.049 | [10] -0.048 | [11] 0.015
